Molecules are shown by their SMILES. This is part of a sample that, as a whole, favours compounds with a hit. Of some 83,000 tested, about 20% had one in any assay.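 Compound tested at a single concentration for 48 hours in 96-well plates; a percent growth value below 10 was scored as active.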 Values without a mark were called inactive. Calls of active or inactive are those of the source.

The subject of the assay is U251 CNS. As to the kind of experiment: NCI-60 one-dose screen, 48 h (100 = growth as untreated, 0 = no growth, -100 = all killed). As to conditions: 10 µM unless noted. The protocol: Growth inhibition of the U251 human tumor cell line is measured as a screen for anti-cancer activity. Cells are grown in 96 well plates and exposed to the test compound for 48 hours. Compounds are tested at a single concentration, which is 10^-5 M for most compounds. The reported endpoint is percent growth (GI% or GIPRCNT), where numbers from 0 - 100% represent growth inhibition, and numbers from -100% - 0 represent cell death. For example, a value of 40 represents 60% growth inhibition. A value of 0 means no net growth occurred over the course of the experiment. A value of -40 indicates 40% of cells at the beginning of the experiment died by the end of the experiment. A value of -100 means all cells are dead at the end of the experiment.
NCI-60 Human Tumor Cell Lines Screen was performed using the standard one-dose NCI protocol, which is described in more detail at https://dtp.cancer.gov/discovery_development/nci-60/default.htm.
Compounds with GIPRCNT values below 10 were considered active. Activity score was based on GIPRCNT using the following formula: […]
Score is 0 for GIPRCNT values of 100 or above, 50 for GIPRCNT values of 0, and 100 for GIPRCNT values of -100.
As for `O=C(CN(C(=O)Cn1c(=O)n2nnnc2c2ccccc21)c1ccccc1C(F)(F)F)Nc1ccc(C(F)(F)F)cc1`, the growth is 99.1%.

For the compound `O=C1/C(=C/c2ccc(OCCCOc3ccc(Cl)cc3)cc2)N=C2SCCCN12`, the growth is 69.6%.

As to `O=[N+]([O-])c1ccc(Nc2nc(NCCN3CCOCC3)ncc2[N+](=O)[O-])cc1`, the growth was 88.6%.

Regarding `Cc1cc2c3ccccc3ccc2[n+]2ccccc12`, the growth is 6.05% (active).

With `OCCN1CCN(c2nc(Nc3ccc(-c4nc5ccccc5[nH]4)cc3)c3cn[nH]c3n2)CC1`, the growth is -99.7% (active).

Turning to `CC/C=C\C/C=C\C[C@H]1C/C=C2/C(=O)C=C[C@@H]2C/C=C\CCC(=O)O1`, the growth is -23.2% (active).

Consider `CCOc1cc2c(cc1OCC)C(c1cc(OC)c(O)cc1Cl)NCC2` (stereo not given), for which the growth was 84.1%.

As for `COc1ccc(C(=O)c2sc3nc4c(c(-c5cccnc5)c3c2N)CCCC4)cc1OC`, the growth is 70.2%.

As to `CCOC(=O)c1sc(Nc2ccc(Cl)cc2)nc1C`, the growth was 13.5%.

Take `CCOC(=O)C(C)(C#N)C1C=CCCC1` (stereo not given): the growth is 106%.

With `CC[N+](CC)=c1sc2c(s1)C(c1ccc(Cl)cc1)Oc1ccc(Cl)cc1-2` (stereo not given), the growth was -53.8% (active).

For `COc1ccc(/C=C2\Oc3cc(OCCCCN4CCCC4)ccc3C2=O)cc1`, the growth is 62.6%.

Take `COc1cccc(C2=NN3C(C2)c2cc(Br)cc(OC)c2OC32CCN(Cc3ccccc3)CC2)c1` (stereo not given): the growth is 98.8%.

On to `CCCOc1cc2ccccc2cc1C(=O)Nc1nc(NC)c2c(ccc3nccc32)[nH]1`, for which the growth is -85.5% (active).

`COc1ccc2c(c1)c(-c1nonc1-c1cn(C)c3ccccc13)cn2C`: the growth is 32.8%.

For `Oc1ccccc1-c1nnc(CNc2ccc(Cl)cc2)o1`, the growth was 16%.

In the case of `O=c1ccccc(-c2ccc(Br)cc2)c1O`, the growth was 9.54% (active).

In the case of `CCCOc1ccc2nc(NC(=O)OC)[nH]c2c1`, the growth is 12.7%.

Take `O=C1c2c(O)cc(O)cc2-c2c(-c3ccc(O)cc3)oc3cc(O)cc1c23`: the growth was 25.5%.

As for `Cc1ccc(/C=C2\SC(=S)N(CC(=O)NCCCN3CCOCC3)C2=O)cc1`, the growth is 100%.

As to `Nc1n[nH]c2ccc([C@@H]3Nc4cc5c(cc4[C@H]4C6CCC(C6)[C@@H]34)C(=O)NC5)cc12` (stereo not given in full), the growth is 18.1%.

Consider `O=C(Oc1cccnc1)c1ccsc1Nc1ccnc(C(F)(F)F)c1`, for which the growth is 92.5%.

On to `Cc1nc(Nc2ccc(F)c(Cl)c2)sc1C(=O)O`, for which the growth is 8.16% (active).

With `CCCCN(CCCC)CCCn1c(-c2ccccc2)ccc1-c1ccccc1`, the growth was 58.3%.

For `CCOC(=O)c1c(C)oc2ncnc(N3CCN(C(=S)Nc4ccccc4)CC3)c12`, the growth was 89.7%.

`O=C1/C(=C/c2ccccc2)SC(=S)N1CCc1ccc(O)cc1`: the growth was 97.3%.

As for `CCCCCC(=O)Oc1ccc(/C(=C(\C)c2ccc(OC)cc2)c2ccc(OCCN3CCCCC3)cc2)cc1`, the growth was 45.4%.

As for `Brc1ccc(-c2csc(Nc3ccccn3)n2)cc1`, the growth is 166%.

For the compound `Cc1ccc(C2Oc3ccccc3C3CC(c4cccs4)=NN32)cc1` (stereo not given), the growth is 92.5%.

On to `COc1cccc(/C=C2\Oc3cc(OCCN4CCCC4)ccc3C2=O)c1`, for which the growth was 92.1%.

On to `CCCn1c(=O)[nH]c(N)c([C@H]2c3ccccc3Oc3[nH]c(=O)n(CCC)c(=O)c32)c1=O`, for which the growth was 81.8%.

Regarding `Cc1cc(C)nc(SC2=C(Nc3ccc(O)cc3)C(=O)N(Cc3ccccc3)C2=O)n1`, the growth is 91.9% [40 µM].

Turning to `COc1cc(/C=C/C(=O)c2cccnc2Nc2ccc(F)cc2)cc(OC)c1OC`, the growth is 24.1%.

For the compound `Clc1ccc2c(NCCCCNc3nc(N4CCOCC4)nc4ccccc34)ccnc2c1`, the growth is -59.6% (active).

Take `N#Cc1cnn(-c2nc3c(Cl)cccc3s2)c1N`: the growth is 88%.

As to `Clc1ccc2c(NCCCCNc3nc(N4CCCCC4)nc4ccccc34)ccnc2c1`, the growth is -32.9% (active).

In the case of `CCN1CCC2(CC1)NC(=O)c1c(c3ccc(Cl)c(Cl)c3n1C)C2C#N` (stereo not given), the growth was 57%.

For `COc1ccc(-c2n[nH]nc2-c2csc3ccccc23)cc1OC`, the growth is 22.1%.

For the compound `Oc1cccc2ccc(N/N=C/c3cc(CN4CCOCC4)c(O)c4ncccc34)nc12`, the growth is 5.22% (active).

On to `COc1cc(-c2nn(-c3ccc(Br)cc3)cc2C(=O)O)ccc1O`, for which the growth was 109%.
